Screens from PubChem BioAssay.
MITF inh: blocks human microphthalmia-associated transcription factor; O75030; AlphaScreen MITF homodimerization, bead proximity signal; inhibition, % at 2.6 µM; 0.91% of 650,000 active; in the data active means inhibition above about 50%;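 further: 0% = vehicle wells with protein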
TEAD-YAP block: TEAD-YAP interaction inhibition | AID 1259422 | HEK-TIYL cells, TEAD-Gal4/YAP UAS-luciferase luminescence | inhibition, % at 9.12 µM | 1.4% of 640,000 active; in the data active means inhibition above about 32%;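 further: 0% = median of test compound wells and 100% = reference inhibitor wells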
FBW7 act: activators of human E3 ligase FBW7. Q969H0. AlphaScreen FBW7–phospho-cyclin E peptide binding, activator screen. normalized activity (activation), % at 26.1 µM. 0.13% of 650,000 active. AID 1259310; in the data active means normalized activity above about 1.9%;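 further: purified mutant Fbw7 with reduced substrate affinity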
Target sequence (Q969H0 whole entry, looked up): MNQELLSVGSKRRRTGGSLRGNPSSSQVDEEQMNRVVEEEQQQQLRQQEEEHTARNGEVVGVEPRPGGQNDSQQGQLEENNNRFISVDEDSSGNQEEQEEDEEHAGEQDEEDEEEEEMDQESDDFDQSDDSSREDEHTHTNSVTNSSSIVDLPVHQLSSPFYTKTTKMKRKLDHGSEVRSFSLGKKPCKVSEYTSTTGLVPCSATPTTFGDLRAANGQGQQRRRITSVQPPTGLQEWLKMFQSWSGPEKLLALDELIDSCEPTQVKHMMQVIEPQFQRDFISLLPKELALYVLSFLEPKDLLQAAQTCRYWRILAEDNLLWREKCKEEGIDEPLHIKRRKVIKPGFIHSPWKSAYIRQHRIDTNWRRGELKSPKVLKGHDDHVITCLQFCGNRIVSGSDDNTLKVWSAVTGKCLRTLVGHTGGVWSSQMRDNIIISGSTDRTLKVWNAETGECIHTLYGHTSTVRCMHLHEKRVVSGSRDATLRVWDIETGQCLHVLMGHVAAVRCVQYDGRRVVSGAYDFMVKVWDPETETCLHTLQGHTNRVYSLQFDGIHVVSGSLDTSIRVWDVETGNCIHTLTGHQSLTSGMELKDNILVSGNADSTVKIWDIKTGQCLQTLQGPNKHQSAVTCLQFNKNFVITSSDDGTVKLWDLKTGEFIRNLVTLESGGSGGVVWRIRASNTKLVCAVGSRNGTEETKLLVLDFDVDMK
GPR151 activ: activates the human receptor GPR151; 1% of 650,000 active; Q8TDV0; activation, % at 11.2 µM; AID 1508602; PathHunter beta-arrestin GPR151 cells, luminescence; in the data active means activation above about 4.9%;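 further: 0% = median of compound wells and 100% = cells with positive control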
Starred values were filed as active, the others as inactive. The list is not random: actives were taken first. Their share in the collection is about 3.4%.

SMILES	MITF inh	TEAD-YAP block	FBW7 act	GPR151 activ
COCCOC(=O)c1[nH]c2c(c1C)C(=O)CC(c1ccc(Cl)cc1)C2 (centres undefined)	-2	-33	0	3
COc1cccc(CSc2nc3ccncc3[nH]2)c1	-3	69*	0	-1
COC(=O)CN1C(=O)S/C(=C/C=C/c2ccccc2[N+](=O)[O-])C1=O	17	4	0	-1
Cc1ccc(-n2nc3c(c2NC(=O)C2CCCC2)CSC3)c(C)c1	17	4	1.9*	1
O=C(/C=C/c1cccs1)N1CCc2ccccc21	18	70*	0	-6
c1ccc(CN2CCC(N3CCN(Cc4ccccc4)CC3)CC2)cc1	24	2	0	-1
Cc1ccc(NC(=O)Cc2nn(C)c(=O)c3ccccc23)cc1F	3	20	0	1
C=CC[C@H]1CC(C)=C[C@@H](CC=C)N1	-13	16	-1	0
O=c1cc2oc3cc(O)c(O)cc3c(-c3ccc([N+](=O)[O-])o3)c-2cc1O	106*	6	0	-1
CCOc1cc(CN2CCN(Cc3cccc(Cl)c3)CC2)ccc1OC	40	15	0	1
CCOC(=O)c1ccc(S(C)(=O)=O)c(C)c1O	-4	4	0	2
COC(=O)c1ccc(C2C3=C(CC(c4cccs4)CC3=O)Nc3ccccc3N2C(=O)CCC(=O)O)cc1 (centres undefined)	14	-1	0	2
COc1ccc(NC(=O)C(C)Oc2ccc3oc(=O)cc(C)c3c2)cc1 (centres undefined)	22	-1	0	-1
COCCn1c(SCC#N)nnc1-c1cnccn1	-3	1	0	1
CCN(CC)CCn1c(=S)sc2c(=O)n(-c3ccccc3)c(SCc3ccccc3C)nc21	9	-16	0	0
O=C(Nc1ccc(-c2ccccc2)cc1)c1ccccn1	-9	64*	0	-5
COc1ccc(S(=O)(=O)N2CCCc3ccccc32)cc1C	-24	37*	0	1
COc1ccc(C)cc1S(=O)(=O)NC1CCCCCC1	-3	7	0	-1
Cc1ccc(NC(=O)COc2ccc(Cl)cc2Cl)nc1	4	70*	1	-3
O=c1[nH]c(CCl)nc2sc(-c3ccccc3)cc12	5	33*	0	-2
Cc1nn(-c2ccc(F)cc2)c2sc(C(=O)NCc3ccc(S(N)(=O)=O)cc3)cc12	-1	40*	0	0
CC1CCCCN1Cc1cc(Cl)c2cccnc2c1O (centres undefined)	30	73*	-1	1
CC1=C(C(=O)OC(C)C)C(c2ccsc2)C2=C(CC(c3cccs3)CC2=O)N1 (centres undefined)	-11	67*	0	-1
Cc1cnc(N2CCCC2CO)nc1NCc1ccccc1 (centres undefined)	2	50*	0	-1
COc1ccc(C(=O)n2c(=S)nc3ccccn32)cc1	9	74*	0	-1
SMILES	MITF inh	TEAD-YAP block	FBW7 act	GPR151 activ
c1ccc(-n2cnc3c(NC4CC4)nc(Nc4nccc5ccccc45)nc32)cc1	9	43*	0	-2
CCOC(=O)C1(Nc2ccccc2)Sc2cc(C)ccc2NC1=O (centres undefined)	20	63*	0	2
Cc1ccc(/C(O)=C(/C(=S)NCCN2CCOCC2)[n+]2ccccc2)cc1[N+](=O)[O-]	15	-6	0	1
CCOC(=O)C1CCN(Cc2cccc(OC)c2OC)CC1	-17	1	0	0
COC(=O)c1ccccc1NC(=O)Cn1c(-c2nonc2N)nc2ccccc21	11	54*	0	0
O=C1c2ccccc2C(=O)N1CCOc1ccccc1F	-1	-69	0	-3
CC(C)OC(=O)c1ccc2c(c1)C(=O)N(c1cc(Cl)ccc1Cl)C2=O	-3	-5	0	1
Cc1cc(/C=C2\SC(=Nc3ccccc3Cl)NC2=O)c(C)n1-c1ccccc1	-2	48*	0	2
O=C(NCCCc1ccccc1)C(=O)NCC1CCCN1S(=O)(=O)c1ccccc1 (centres undefined)	2	11	0	0
Cc1ccc(S(=O)(=O)NCc2ccncc2)cc1C	4	41*	0	2
CCc1nnc(NC(=O)/C=C/c2ccco2)s1	0	-34	0	1
NC(=O)c1c(NC(=O)C2CC2c2ccccc2)sc2c1CCCC2 (centres undefined)	3	-19	0	1
CC(=O)c1cccc(-c2nc(NCc3cccnc3)c3ncn(C(C)C)c3n2)c1	3	59*	0	4
COc1cccc2c1C(=O)c1c(O)c3c(c(O)c1C2=O)C[C@@](O)(C(=O)CO)C[C@@H]3O[C@H]1C[C@H](N)[C@@H](O)[C@H](C)O1	30	62*	0	0
O=C(Nc1ccc2c(c1)CN(C1CCSCC1)CC2)C1CCCO1 (centres undefined)	-7	-5	0	0
O=C(Nc1cc(C(F)(F)F)cc(C(F)(F)F)c1)c1ccc([N+](=O)[O-])o1	-7	59*	0	0
CN1CC[C@@H](Oc2ccnc(C(=O)Nc3ccc4[nH]ncc4c3)c2)C1	11	66*	0	0
CC(=O)Oc1cccc(/C=C(\NC(=O)c2ccccc2C)C(=O)N2CC3CC(C2)c2cccc(=O)n2C3)c1 (centres undefined)	-8	-6	0	-2
COC(=O)C1=CN(C(C)C)C=C(C(=O)OC)C1c1cccc(OC)c1	8	6	1	1
CCc1ccc(NC(=O)c2ccc(NCc3ccccc3OC)c([N+](=O)[O-])c2)cc1	4	1	0	0
COc1cccc(C=Nc2ccc3[nH]ncc3c2)c1O	3	11	6.3*	0
CC(=O)c1ccc(Sc2nnnn2-c2ccccc2)c([N+](=O)[O-])c1	4	33*	0	-2
CCN(CC)CCNC(=O)c1ccc(Nc2cc(Nc3ccccc3C(=O)NC)c(C(F)(F)F)cn2)c(OC)c1	9	64*	0	0
O=C(CCCc1nc2ccccc2c(=O)[nH]1)NC1CCCCC1	-5	2	0	1
CNC(=O)N(C1=NCC(C)S1)c1cccc(Cl)c1 (centres undefined)	9	40*	0	-1
SMILES	MITF inh	TEAD-YAP block	FBW7 act	GPR151 activ
O=C1c2ccccc2C(=O)N1CSc1ncnc2sc3c(c12)CCCC3	-3	1	0	2
CC1CCCCN1CC(=O)Nc1ccccc1C(N)=O (centres undefined)	-12	-1	0	2
COc1ccc(CC(=O)N2CCC3(CC2)OCc2cc(Cl)ccc2O3)cc1OC	1	61*	0	1
COCCN(CCOC)S(=O)(=O)c1ccc(C(=O)Nc2nc(-c3ccc(C)cc3C)cs2)cc1	-3	36*	0	1
CN1C(=O)C(=C/C=C/c2ccco2)C(=O)N(C)C1=S	77*	2	0	-1
N#C/C(=C1/Nc2ccccc2S1)c1ccnc(OCc2ccc(CN3CCOCC3)cc2)n1	18	86*	0	3
COc1ccccc1CNc1ccccc1F	-8	9	2.2*	-1
C=CCOc1ccc(C=C2C(=O)N(C)C(=S)N(C)C2=O)cc1I	13	15	0	-1
O=C(Nc1ccc(Oc2ccccc2)cc1)c1cccc(S(=O)(=O)N2CCOCC2)c1	3	34*	0	1
Cn1nc(CC(=O)Nc2ccc(Br)cc2F)c2ccccc2c1=O	-9	25	0	3
